The list shows a part of the results. Calls of active or inactive are those of the source.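 The calls were made as follows, unless noted: active = GFP response above 150% of the DMSO level; inconclusive = fewer than 70 events counted for a yeast strain; inactive = the rest.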
Key:
[1] = RPL19A-GFP modulators, yeast TOR pathway, confirmation, cell-based, S. cerevisiae, flow cytometry, cherry picks, mother/daughter gates (AID 2270;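 active = GFP response below 50% of the DMSO control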); details: S. cerevisiae RPL19A-GFP strain, 3 h, at 10 µM, stronger effect = lower value, 100 = same GFP as DMSO wells
[2] = LAP4-GFP expression modulators in yeast, confirmation, cell-based, cherry picks, flow cytometry, mother/daughter gates (AID 2271;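 active = GFP response above 150% of the DMSO control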;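 also: ratio of sample to DMSO plate mean so 100% equals DMSO level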); details: S. cerevisiae LAP4-GFP strain, 3 h, at 10 µM, stronger effect = higher value, 100 means same as DMSO control
[3] = modulators of MEP2-GFP levels in yeast, confirmation, S. cerevisiae, flow cytometry GFP, cherry picks (AID 2272;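 active = GFP response above 150% of the DMSO control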;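 also: ratio of well signal to plate DMSO mean so 100% equals DMSO level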); details: S. cerevisiae MEP2-GFP strain, 3 h, at 10 µM, stronger effect = higher value
[4] = AGP1-GFP expression modulators, hit retest, confirmation, cell-based, flow cytometry, S. cerevisiae, cherry picks (AID 2273);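 also: median GFP channel fluorescence over the whole cell population gate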; details: S. cerevisiae AGP1-GFP strain, 3 h, at 10 µM
[5] = modulators of CIT2-GFP expression in yeast, confirmation, S. cerevisiae, GFP fusion, cherry picks, mother/daughter gates (AID 2274); details: S. cerevisiae CIT2-GFP strain, flow cytometry, 3 h, at 10 µM, stronger effect = higher value
[6] = compound autofluorescence in yeast s288c, dose response, artefact control for yeast TOR pathway GFP screen, s288c strain (AID 2757;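 active = fluorescence span over the dose series, or activity score, above about 33, limit read from the data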;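 also: thousands of bead-calibrated equivalent soluble fluorophore molecules from median cell fluorescence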); details: S. cerevisiae s288c, 520 nm autofluorescence, flow cytometry, 3 h; at 33 µM; stronger effect = higher value; zero means same as solvent-only cells
[7] = measured here: daughter cell gate
[8] = measured here: mother cell gate
[9] = measured here: daughter cell gate response
[10] = measured here: mother cell gate response

Structure (SMILES)	GFP response vs DMSO [1]	GFP response vs DMSO [1, 7] [%]	GFP response vs DMSO [1, 8] [%]	GFP response relative to DMSO [2]	GFP response relative to DMSO [2, 9] [%]	GFP response relative to DMSO [2, 10] [%]	GFP response vs DMSO [3]	GFP response, % of DMSO [4]	GFP response, % of DMSO [5]	GFP response, % of DMSO [5, 7] [%]	GFP response, % of DMSO [5, 8] [%]	fluorescence change (kMESF span) [6]
CCCc1[nH]nc2c1C(c1cccc(OC(=O)c3ccco3)c1)C(C#N)=C(N)O2 (stereo not given)	98.5% (inactive)	96.7	96.7	97.7% (inactive)	96	98.4	99.3% (inactive)	106% (inactive)	104% (inactive)	103	104	–
Cc1cc(O)ccc1NC(=O)c1ccccc1	98.4% (inactive)	98.4	95.6	96.7% (inactive)	92.8	–	102% (inactive)	102% (inactive)	98.3% (inactive)	–	–	–
COc1ccc(C(=O)NC(=S)NNC(=O)CCc2ccccc2)cc1	106% (inactive)	104	106	188% (active)	173	189	116% (inactive)	87.7% (inactive)	101% (inactive)	104	93.3	0.3 (inactive)
Cc1cccc(C)c1NC(=O)C(Cl)C(=O)c1ccccc1 (stereo not given)	89.9% (inactive)	87.6	82.5	241% (active)	168	252	100% (inactive)	101% (inactive)	99.7% (inactive)	95.4	87.8	0 (inactive)
O=C(c1ccc2c(c1)OCO2)N1CCN(c2ccccc2)CC1	98.2% (inactive)	97.1	94	96.7% (inactive)	104	–	98.3% (inactive)	98% (inactive)	99.7% (inactive)	–	–	–
Oc1c(CN2CCN(c3ccc(F)cc3)CC2)cc(Cl)c2cccnc12	101% (inactive)	102	94.3	264% (active)	253	245	187% (active)	104% (inactive)	141% (inactive)	159	125	0.21 (inactive)
CCN1/C(=C/C(C)=C/c2sc3ccccc3[n+]2CC)Sc2ccccc21	79.8% (inactive)	61.3	72.1	243% (active)	–	211	133% (inactive)	101% (inactive)	100% (inactive)	83.4	97.7	–
Nc1ccccc1SC(C[N+](=O)[O-])c1ccccc1 (stereo not given)	93.3% (inactive)	96.3	87.6	173% (active)	170	169	112% (inactive)	112% (inactive)	92.2% (inactive)	100	81.8	0.62 (inactive)

— PubChem BioAssay
